CtBP-E1A inh – CtBP/E1A binding inhibition; AlphaScreen GST-E1A/His-CtBP binding, 1536-well; stronger effect = lower value; activity change, % (concentration not given with the values); 0.49% of 340,000 active; AID 651724; in the data active means activity change below about -65%; inconclusive means mostly about -30% to -63%
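GST-E1A and His-tagged CtBP (125 nM each as 5X stock) were preincubated with pin-transferred compound for 2 h at 37 °C in the dark, then glutathione donor and nickel acceptor beads were added for 1 h before AlphaScreen reading.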
USP2a block – USP2a (human) protease inhibition; USP2 core, Ub-CHOP2 coupled fluorogenic reporter, 485/531; O75604; AID 463254; 0.01% of 330,000 active; Potency, µM (doses to about 38.3 µM), hits mostly inhibitors
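Deubiquitinase activity read as fluorescence (485/531 nm) after Ub-CHOP2 cleavage activates the enterokinase reporter on its substrate; USP2 core 10nM, Ub-CHOP2 and substrate 25nM each, 30min compound preincubation then 60min RT; data normalized to NEM, curves fitted.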
Six1-Eya2 inh – blocks human Six1 binding to Eya2; activity change, % (no concentration beside the values); Q15475+O00167; AlphaScreen GST-Six1/His-Eya2 binding, biochemical; stronger effect = lower value; 0.56% of 360,000 active; AID 651725; in the data active means activity change below about -65%; inconclusive means mostly about -30% to -63%
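Six1/Eya2 binding was read as AlphaScreen signal after compounds were pinned into GST-Six1 plus His-tagged Eya2 (5X stock 250/500 nM) in pH 8.0 Tris/NaCl/TCEP buffer, beads added, then incubated 1 h, 37 C, dark.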
Eya2 inh – blocks the phosphatase activity of human Eya2 | O00167 | recombinant Eya2, OMFP fluorescence dephosphorylation (OMFP is methylfluorescein phosphate) | Potency, µM (series often up to 76.9 µM), actives largely listed as inhibitors | 0.006% of 330,000 active
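Eya2 (0.2 uM) preincubated 10 min at ambient with compound, then OMFP substrate added at 50 uM; 10 min reaction in 50 mM HEPES pH 7.5, 50 mM NaCl, 5 uM MgCl2, 0.05% BSA, 1 mM DTT. Fluorescence read at Ex 485/Em 525 nm.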
L3MBTL1 inh – inhibitors of human L3MBTL1 | AlphaScreen L3MBTL1–H3K9me1 peptide binding | Potency, µM (titrated, usually from 57.1 µM), most hits filed as inhibitors | 0.66% of 230,000 active | AID 485360; further: nearly all actives have a fitted effect of over 60% in size
Target sequence (Q9Y468 whole entry, looked up): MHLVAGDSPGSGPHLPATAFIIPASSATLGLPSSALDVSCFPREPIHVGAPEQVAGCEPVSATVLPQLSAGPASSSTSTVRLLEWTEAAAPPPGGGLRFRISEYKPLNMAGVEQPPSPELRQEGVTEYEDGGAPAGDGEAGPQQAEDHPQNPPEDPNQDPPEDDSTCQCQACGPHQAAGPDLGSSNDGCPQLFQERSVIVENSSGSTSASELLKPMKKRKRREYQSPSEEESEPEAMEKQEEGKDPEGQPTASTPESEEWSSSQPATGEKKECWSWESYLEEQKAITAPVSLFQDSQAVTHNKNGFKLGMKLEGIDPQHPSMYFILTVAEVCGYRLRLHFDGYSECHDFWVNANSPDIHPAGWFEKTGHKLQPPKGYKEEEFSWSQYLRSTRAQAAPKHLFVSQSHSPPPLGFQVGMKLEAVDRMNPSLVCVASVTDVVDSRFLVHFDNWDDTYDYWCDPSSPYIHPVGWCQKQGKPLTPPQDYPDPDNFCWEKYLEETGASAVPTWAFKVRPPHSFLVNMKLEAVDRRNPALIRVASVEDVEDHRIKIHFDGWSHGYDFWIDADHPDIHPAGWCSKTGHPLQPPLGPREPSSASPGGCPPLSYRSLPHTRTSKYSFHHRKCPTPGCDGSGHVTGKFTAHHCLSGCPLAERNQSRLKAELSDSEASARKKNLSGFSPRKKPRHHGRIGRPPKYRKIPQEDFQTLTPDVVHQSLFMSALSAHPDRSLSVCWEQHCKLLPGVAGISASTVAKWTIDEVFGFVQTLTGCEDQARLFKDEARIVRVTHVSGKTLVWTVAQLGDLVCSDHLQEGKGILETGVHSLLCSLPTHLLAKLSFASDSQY
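Read-out is AlphaScreen signal from streptavidin donor and nickel chelate acceptor beads (10 ug/mL final each) bridging L3MBTL1 (50 nM) and biotinylated K9-monomethylated H3(1-15) peptide (75 nM), after 30 min compound exposure at room temperature.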
uPA surface inh – cell surface uPA generation inhibition; cell surface uPA generation assay, qHTS; Potency, µM (series often up to 38.3 µM), actives largely listed as inhibitors; 0.31% of 330,000 active; active means well fitted inhibition curve with a large enough effect; inconclusive means small, poorly fitted or top-dose-only effect; inactive means no such curve, though single readings can be large or run the other way; tested in mouse RAW 264.7 cells; further: nearly all actives have a fitted effect of over 55% in size
A number is an active result; i = inactive; ? = inconclusive; nt = no result shown. A selection: hits, their analogues and other compounds. The true share with any hit is near 1.2%. Unless noted, the call rests on the fitted dose curve; in most records, active means well fitted curve in the direction sought with a large enough effect; inconclusive means small, poorly fitted or top-dose-only effect, or another doubt; inactive means no such curve, though single readings can be large; an effect the other way counts as inactive or inconclusive.

SMILES | CtBP-E1A inh | USP2a block | Six1-Eya2 inh | Eya2 inh | L3MBTL1 inh | uPA surface inh
CC(C)(C)OC(=O)Nc1ccccc1-n1nnnc1C(C(=O)c1ccccc1)N1CCN(c2ccccn2)CC1 (centres undefined) | i | nt | i | nt | nt | nt
Nc1ccc(S(=O)(=O)Nc2nccc(/C=C/c3ccc([N+](=O)[O-])cc3)n2)cc1 | i | i | i | i | nt | i
c1ccc(N2CCN(c3nc4ccccc4n4nnnc34)CC2)cc1 | i | i | i | i | 3.5µM | i
NC(c1csc(Nc2ccccn2)n1)C1CCCCC1 (centres undefined) | -80 | nt | ? | nt | nt | nt
Nc1c(Br)cc(Br)c2c1C(=O)c1c(cccc1S(=O)(=O)O)C2=O | -74 | nt | ? | nt | nt | i
COCCNC(=O)c1ccc2c3n(nc2c1)-c1ccc(Cl)cc1CO3 | i | i | i | i | nt | 10µM
Cc1cc(C(=O)N/N=C/c2cc(Br)ccc2OC(=O)c2ccccc2)n[nH]1 | -67 | i | ? | i | ? | i
O=C1/C(=C/c2ccco2)CCc2ccccc21 | i | i | i | i | ? | i
CCOc1ccc(NC(=O)CSc2ccc3nnc(-c4cccnc4)n3n2)cc1 | i | i | i | i | nt | i
O=C(N/N=C/c1cc(Br)ccc1OC(=O)c1ccc(Br)cc1)c1ccncc1 | -91 | i | -79 | i | nt | i
COc1ccc(Nc2nc(-c3sc(C)nc3C)cs2)c(OC)c1 | i | i | i | i | ? | 4.5µM
COC(=O)c1cccc(NC(=O)c2nn(C)c(=O)c3ccccc23)c1 | -85 | i | -83 | i | i | i
COCCCNC(=S)N/N=C/c1ccc(O)cc1O | -93 | i | -90 | i | ? | i
O=C(NN=Cc1cccc(O)c1O)c1ccccc1 | -91 | nt | -90 | nt | nt | nt
NNC(=O)c1cc(O)c(O)c(O)c1 | nt | i | i | i | 0.562µM | i
O=C(O)c1cc(O)c2c(c1)C(=O)c1cc(O)cc(O)c1C2=O | i | i | ? | i | 2.5µM | ?
CNC(=S)N=Nc1c(O)[nH]c2ccccc12 | -69.1 | i | -69.7 | i | i | i
N#C/C(=C\c1ccc(OCc2ccc(F)cc2)cc1)C(=O)Nc1cccc(C(=O)O)c1 | i | i | i | i | nt | i
N#C/C(=C\c1ccc(OC(=O)c2ccccn2)cc1)C(N)=O | i | i | -90 | i | ? | i
Cc1ccsc1/C=C1\Oc2cc(O)ccc2C1=O | i | nt | i | nt | nt | nt
Cc1ccc2c(c1)COc1c3ccc(C(=O)NCCO)cc3nn1-2 | i | i | i | i | nt | ?
COc1cc2[nH]c(=S)nc(NC3CCCC3)c2cc1OC | nt | i | nt | i | i | nt
COc1ccc(-n2c(-c3ccc(Br)cc3)c[n+]3c2CCc2ccccc2-3)cc1 | i | i | i | i | i | 5.01µM
CCNC(=O)C1(C)CCN(C(=O)c2ccc(F)c(Cl)c2)C1 (centres undefined) | i | nt | i | nt | nt | nt
Cc1ccc2[nH]c(=O)c3cc(C(=O)N(C)c4ccccc4C)sc3c2c1 | nt | i | i | i | i | i
SMILES | CtBP-E1A inh | USP2a block | Six1-Eya2 inh | Eya2 inh | L3MBTL1 inh | uPA surface inh
CCOC(=O)/C(N=Nc1sc(C(=O)OCC)c(C)c1C(=O)OCC)=C(\C)O | nt | i | nt | i | i | nt
COc1cc(/C=C2\CCCc3c2nc2ccccc2c3C(=O)O)cc(OC)c1O | i | i | i | i | i | i
COc1ccc(C(=O)Nc2ccc3ccccc3n2)c(OC)c1OC | i | i | i | i | i | 2.8µM
C[C@H](NC(=O)c1nc[nH]c1C(=O)N1CCN(c2ccccc2)CC1)c1ccccc1 | i | i | i | i | i | i
COc1ccc(OC)c(Nc2nc(-c3c(C)nc4ncccn34)cs2)c1 | -82 | i | ? | i | nt | ?
Cc1ccc2cccc(OC(=O)/C=C\c3ccccc3)c2n1 | i | i | i | i | i | i
Cc1ccc(C2(C)NC(=O)N(CC(=O)Nc3nc(-c4ccccn4)cs3)C2=O)cc1 (centres undefined) | ? | i | -92 | i | ? | i
Cc1c(C(=O)N/N=C/c2ccc(O)c(Br)c2)sc(N)c1C#N | -65.3 | i | ? | i | i | i
CCN(CC)c1ccc(Nc2cc3n(c(=O)n2)CCc2cc(OC)c(OC)cc2-3)cc1 | -84 | i | ? | i | nt | i
COCCNC(=O)CCC(=O)NNc1nc2ccccc2c2nc(-c3ccccc3)nn12 | i | i | -67.0 | i | nt | i
CCC1CN(C(=O)Nc2ccc(C)cc2)c2cc(C)ccc2O1 (centres undefined) | i | i | i | i | i | i
O=C(CSc1nc2ccccc2s1)N/N=C/c1cc([N+](=O)[O-])ccc1O | -68 | i | ? | i | ? | i
Cc1ccnc(N2C(=O)c3cccc4c([N+](=O)[O-])ccc(c34)C2=O)c1 | i | i | i | i | i | ?
CCN(CC)c1ccc(C(=C2C=CC(=[N+](CC)CC)C=C2)c2ccc(N(CC)CC)cc2)cc1 | -90 | nt | -78 | nt | nt | ?
COc1ccc(S(=O)(=O)n2nc(OC(=O)c3c(-c4ccccc4Cl)noc3C)cc2N)cc1 | ? | i | -72 | i | i | i
COc1ccccc1-c1cc(SC)c(C#N)c(=O)o1 | nt | i | i | i | i | 11.2µM
Cc1nnc2sc(SCC(=O)Nc3nccs3)nn2c1=O | i | i | ? | i | i | i
CCc1nccn1S(=O)(=O)c1cc(OC)ccc1OC | i | i | i | i | i | ?
COc1ccc(/C=N/NC(=O)Cn2nc([N+](=O)[O-])cc2C)c(OC)c1OC | nt | i | i | i | i | i
CCOc1ccc(NC(=O)CN(C)C(=O)c2cccnc2SC)cc1OCC | i | i | i | i | nt | i
CC(=O)NC1=NN(C(C)=O)C(C)(c2ccc3ccccc3c2)S1 (centres undefined) | i | i | i | i | i | i
COC(=O)c1ccc(COc2ccc(/C=N/Nc3cccc(C(=O)O)c3)cc2)cc1 | i | i | i | i | 25µM | i
COc1ccc(NC(=O)CS(=O)(=O)c2cn(CC(=O)N3CCCC3)c3ccccc23)c(OC)c1 | i | i | i | i | nt | i
CCc1cccc(C)c1NC(=O)C1CC=CCC1C(=O)O (centres undefined) | i | i | i | i | i | i
CNC(=O)c1c(NC(=O)CCS(=O)(=O)c2ccc(C)cc2)sc(C)c1C | i | i | i | i | i | i
COc1cc(/C=N/Nc2cc(C)nc(NS(=O)(=O)c3ccccc3)n2)ccc1O | -73 | i | -71 | i | nt | i

High-throughput results (PubChem)
